Test results from the supplement of paper PMC6555819.

Experiments:
Assay in all cases: PBM binding z-score (relative to random genomic background probes); higher = stronger binding; sequences stand for … in GC…GCGATTGACAGCGTAGAATGAAGG
[1] = system: RARb homodimer (NR concentration 270 nM)
Summary of the method: (§1)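 Probes were double-stranded and carried 34-nt variable regions with direct-repeat seeds, single-nucleotide variants, half-site ablations and random human genomic background sequences, printed on custom Agilent 4×180K protein-binding microarrays. Arrays were incubated 1 h with ligand-free nuclear receptor dimers in PBS pH 7.4, 2% milk, 0.02% Triton X-100, 1 mM DTT, 0.2 mg/mL BSA and 0.4 mg/ml salmon testes DNA. Antibodies against each partner (one per run) detected binding, and scanned fluorescence was regression-normalized. Binding z-scores use the random background probes as reference.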

[2] = system: RARg:RXRa (NR concentration 270 nM, RXRa partner concentration 90 nM)
Summary of the method: as §1

[3] = system: RARg homodimer (NR concentration 270 nM)
Summary of the method: as §1

[4] = system: RXRa DBDmut IVT, anti-RXR (DBD mutation: RXRa K156A/R161A, NR concentration 90 nM)
Summary of the method: as §1

[5] = system: RXRa homodimer (NR concentration 180 nM)
Summary of the method: as §1

[6] = system: THRa:RXRa (NR concentration 90 nM, RXRa partner concentration 90 nM)
Summary of the method: as §1

[7] = system: THRa homodimer (NR concentration 90 nM)
Summary of the method: as §1

[8] = system: VDR homodimer (NR concentration 270 nM)
Summary of the method: as §1

Sequence	PBM binding z-score [1]	PBM binding z-score [2]	PBM binding z-score [3]	PBM binding z-score [4]	PBM binding z-score [5]	PBM binding z-score [6]	PBM binding z-score [7]	PBM binding z-score [8]
TCAGACAGGTGAACGTAACTCAGGTACGCAGTCG	0.813	0.793	0.768	0.94	1.32	0.679	0.264	0.361
CGTCCAAAGTCATAGGAGGTCAGTGAAGACAGAT	3.55	2.71	2.75	0.438	1.96	4.28	0.808	1.55
CCTTGGAGGACAACAGGAGGTCAGAGCTGCCAGA	3.58	3.49	3.03	0.451	2.08	2.88	1.13	1.24
GGAACGAGTGCAAAGTTGATAGCATCTGTCGACG	-0.159	0.335	0.145	3.22	0.874	-0.385	-0.711	1.88
CAAACTAGGTAACAGAGGTCAAAGTCCGTGCGTA	4.45	5.28	4.28	2.34	6.18	4.1	1.95	4.49
CCGACTGGGGCAAAGGTTAACATACTCAGTACGA	2.4	4.1	2.03	0.365	3.89	2.19	-0.145	0.335
CATACAGGGTCAGCTAGGCAAGAGTAGGGACGGC	2.9	4.17	4.1	1.22	4.03	2.94	1	0.693
GGAACTAGGGCAAGTTGATAGCAGAGTTTGATGG	1.11	0.675	1.21	1.07	0.0337	0.0165	-0.214	0.251
TCAGACGGGTGAAGGTAACTCAGGTACGCAGTCG	0.122	0.19	0.0578	0.65	0.866	1.28	-0.229	-0.187
CCAGACAGGTGAGAAGGAAACTCAGCCTCGATTA	-0.0325	0.209	0.469	-0.203	0.154	-0.307	0.13	-0.0277
GCTATTAGATGAAAGGGCAACCGAATGATTCTCG	1.76	0.991	1.24	0.654	1.17	0.435	-0.425	-0.071
CCTACTGGGCCAAAAAGGTCAGTGATGCCGATAA	4.09	3.5	3.5	-0.472	2.87	2.11	0.0212	0.295
AGAACCAGGGCACGCTGAGTTGATAGCAGAGTAG	0.548	0.797	1.19	-0.0403	0.657	0.883	-0.00671	0.466
AATACAGGGTCATCGTAGGCCAGAATACGCACAG	3.68	5.69	5.13	3.5	6.42	4.4	1.5	3.25
TCAGACAGGTGAAGTTAACTCAGGTACGCAGTCG	0.596	0.588	0.629	1.33	0.838	1.55	0.285	0.404
GCAGACAGCTGAAACGCAGGTAACTCAGGGTGGC	-0.98	-0.584	-0.685	-0.772	-0.453	0.284	-0.483	-1.05
CGTCCAAGGTCATAGGATGTCAGTGAAGACAGAT	4.04	5.95	6.37	3.93	6.11	4.28	2.46	3.2
CGACCTAGGTCATTGACAGGACAGTGAATAGTAA	3.01	5.2	4.67	2.83	3.09	3.2	0.892	1.47
TAGCCTAGCTCATGCGGGCCAGTATAGTGTCGGC	-1.08	-0.81	-0.912	-1.45	-0.694	-1.65	-1.25	-0.887
TCTATTAGTTGATTAGGGCCACCGAAACAGCGGA	0.67	0.31	0.582	1.19	0.411	1.09	0.613	0.435
TCTTGTAGATCAAGCAGGTTAAGAATGCCTGAGT	0.163	-0.103	-0.0252	0.563	0.24	0.276	-0.376	0.0352
ACTAGCAGGCCAAGGGTCACTCATGATTAGTCCG	3.68	4.01	3.58	0.479	4.18	2.31	0.0224	1.07
CCTAGCAGGCCAATCTTGGTCACTCAAGGCTTGA	0.0668	-0.196	0.118	-0.0196	-0.417	0.909	-0.83	-0.655
AGAACGAGGGCACGCTGAGTTGATCGCAGAGTAG	1.14	2.19	2.41	1.74	1.27	1.85	-0.239	1.73
CCGAATGGGGCAGAAAGGTTACCATACCATCCGG	2.38	1.8	1.36	-0.766	1.91	1.07	-0.641	-0.0198
CCAAACAGGTGAGAAGGTAACTCAGCCTCGATTA	0.453	0.434	0.256	-0.0242	0.335	0.199	0.0192	-0.08
CCGACTGGGGCAAAGGCTACCATACTCAGTACGA	0.592	0.577	0.501	-0.632	0.387	-0.182	-0.604	-0.299
GCGACTGGGGCATCAGAAGGTTACCATAACTTAA	1.73	1.74	1.06	0.112	0.743	1.24	-0.47	-0.299
ACTATTAGTTGACTTAGGGCAACCGCTACGACGC	0.908	0.58	0.586	0.636	0.331	1.39	0.625	0.173
